JMJD2E inh: blocks human JMJD2E demethylase activity | B2RXH2 | JMJD2E catalytic domain, FDH-coupled NADH fluorescence (FDH is formaldehyde dehydrogenase) | Potency, µM (top dose mostly 57.1 µM), for the others: at the top dose activity change, negative = inhibition, most hits filed as inhibitors | actives 1.6% (n = 230,000);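 also: potency is read from the fitted curve at half-maximal effect; 0% = wells with enzyme and -100% = buffer wells without enzyme; nearly all actives have a fitted effect of over 50% in size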
Target sequence (B2RXH2 1-337 limits assumed): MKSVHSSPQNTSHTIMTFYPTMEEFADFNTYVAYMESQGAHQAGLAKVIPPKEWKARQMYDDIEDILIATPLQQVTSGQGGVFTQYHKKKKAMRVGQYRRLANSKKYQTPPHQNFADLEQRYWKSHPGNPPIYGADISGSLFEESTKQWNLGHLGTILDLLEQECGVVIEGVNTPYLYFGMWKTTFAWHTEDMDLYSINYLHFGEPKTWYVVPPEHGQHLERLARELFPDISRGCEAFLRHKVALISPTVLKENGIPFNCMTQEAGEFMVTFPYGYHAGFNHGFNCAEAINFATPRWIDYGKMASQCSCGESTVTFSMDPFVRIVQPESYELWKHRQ
NPSR antag: neuropeptide S receptor (human) antagonism, cAMP. Q6W5P4. CHO-NPSR cells, cAMP TR-FRET, antagonist mode. Potency, µM (titrated, usually from 38.3 µM), for the others: at the highest dose activity change, negative = inhibition, usual class: inhibitors. actives 1% (n = 220,000); active = well fitted curve in the direction sought with a large enough effect; inconclusive = small, poorly fitted or top-dose-only effect, or another doubt; inactive = no such curve, though single readings can be large; an effect the other way counts as inactive or inconclusive; also: potency is read from the fitted curve at half-maximal effect; nearly all actives have a fitted effect of over 50% in size
Sfp PPTase inh: blocks B. subtilis Sfp PPTase activity. Biochemical Sfp PPTase activity, qHTS. AID 1490. Q9F4F7. actives 3.5% (n = 310,000). Potency, µM, inactives show largest response in the series, negative = inhibition, most hits filed as inhibitors; active = well fitted curve in the direction sought with a large enough effect; inconclusive = small, poorly fitted or top-dose-only effect, or another doubt; inactive = no such curve, though single readings can be large; an effect the other way counts as inactive or inconclusive;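 also: the enzyme is Sfp with the accession as filed and its product quenches rhodamine fluorescence; potency is read from the fitted curve at half-maximal effect; 0% = enzyme reaction without inhibitor and -100% = no enzyme wells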
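With Hepes-Na pH 7.6 buffer containing 10 mM MgCl2, Sfp (15 nM) modified BHQ-2-YbbR (12.5 uM) using rhodamine-CoA (5 uM). Two reads 30 minutes apart at 525/598 nm yielded each well's rate.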
ALDH1A1 inh: inhibitors of human aldehyde dehydrogenase 1A1 | P00352 | Purified ALDH1A1, NADH fluorescence, propionaldehyde substrate | Potency, µM (titrated, usually from 75.3 µM), inactives show at the highest dose activity, negative = inhibition, hits mostly inhibitors | actives 7.3% (n = 220,000) | AID 1030;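 also: potency is read from the fitted curve at half-maximal effect; plate controls were no enzyme wells and a reference inhibitor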
RGS12 GoLoco inh: RGS12 GoLoco-Gai1 interaction inhibition; Gai1:RGS12 GoLoco peptide FP, rhodamine, 10 min; Potency, µM (top dose mostly 61.6 µM), without a hit: at the highest dose activity, negative = inhibition, most hits filed as inhibitors; actives 0.44% (n = 230,000); AID 880; active = well fitted inhibition curve with a large enough effect, not every such curve was filed as active; inactive = no such curve, though single readings can be large or run the other way; also: potency is read from the fitted curve at half-maximal effect; nearly all actives have a fitted effect of over 30% in size
Target sequence (P63096 whole entry, looked up): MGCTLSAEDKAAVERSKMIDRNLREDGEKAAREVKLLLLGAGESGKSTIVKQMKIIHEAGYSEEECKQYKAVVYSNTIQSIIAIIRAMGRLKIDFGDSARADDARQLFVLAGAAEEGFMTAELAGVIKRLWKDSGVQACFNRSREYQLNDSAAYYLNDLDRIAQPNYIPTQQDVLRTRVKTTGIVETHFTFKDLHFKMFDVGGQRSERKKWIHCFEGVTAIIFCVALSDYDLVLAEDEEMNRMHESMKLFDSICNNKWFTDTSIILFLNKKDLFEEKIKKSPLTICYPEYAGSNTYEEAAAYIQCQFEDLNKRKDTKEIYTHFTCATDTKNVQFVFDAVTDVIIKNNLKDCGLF
Coupling enz: counter-screen for Giardia aldolase inhibitors: coupling enzyme system. AID 2472. actives 0.67% (n = 290,000). activity change, negative = inhibition, % at 58.2 µM, hits read low. coupling enzyme system counterscreen, AmpLite Red fluorescence; in the data active = activity change below about -30%
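Coupling enzymes only (glyceraldehyde-3-phosphate) + compound, at 57.5 uM final, 10 min RT; add substrate/coupling/AmpLite Red mix, 20 min RT; fluorescence ex 525/em 598 nm. Actives flag coupling-system interference.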
An asterisk follows results filed as active; ? = inconclusive; · = no result given; [ ] = another dose, or the depositor's remark. This is a sample that favours compounds with a hit; in the whole collection about 8.5% have one here. Unless noted, calls follow the shape of the dose curve; as a rule, active = well fitted inhibition curve with a large enough effect (not every such curve was filed as active); inconclusive = small, poorly fitted or top-dose-only effect, or another doubt; inactive = no such curve, though single readings can be large or run the other way. Unless noted, % is scaled to controls: 0 for no effect and ±100 for the full control effect.

SMILES	JMJD2E inh	NPSR antag	Sfp PPTase inh	ALDH1A1 inh	RGS12 GoLoco inh	Coupling enz
COc1ccc(NC(=O)CN2CCN(C3c4ccccc4-c4ccccc43)CC2)cc1	-4.8%	-13.7%[46.1 µM]	-25.7%	22.4µM*	2.6%	-2.3
CCOc1ccc(C(=O)OCC(=O)N2CCCC2)cc1	·	·	19.5%	·	·	1.0
Cc1ccc(-c2nc3ncccn3c2NC2CCCCC2)o1	-2.4%	-18.4%[46.1 µM]	44.7µM*	-0.3%	-7.8%	2.9
Cn1c(=O)c2ncn(CC(=O)Nc3cccc(-c4nc5ccccc5s4)c3)c2n(C)c1=O	?	-11.8%[46.1 µM]	-20.1%	?	11.7%	0.7
[O-][n+]1ccccc1SSc1cccc[n+]1[O-]	·	·	0.708µM*	·	-5.3%	·
CCOC(=O)Cc1nnc(Nc2cc(C)ccc2C)c2ccccc12	6.4%	-5.9%	10.5%	2.0%	8.3%	-0.7
Cc1ccc(/C=C2/NC(=O)N(Cc3ccccc3)C2=O)s1	-20.1%	0.6%[46.1 µM]	50.1µM*	?	132.1%	2.0
Cn1cccc1C(=O)N1CCC2(CCCN(c3ncccn3)C2)CC1	·	·	11.3%	13.3%	8.7%	6.3
CN(C)CCN(CC1CCCN(Cc2ccccc2F)C1)C(=O)c1ccc(Cl)cc1 (stereo not drawn)	·	·	5.1%	·	·	2.0
COc1cc2cc(CN(Cc3nnnn3Cc3ccco3)C3CCCCC3)c(=O)[nH]c2cc1OC	?	1.2%[46.1 µM]	10µM*	?	79.7%	-33.4*
NNC(=S)Nc1cccc(-c2n[nH]c(=S)o2)c1	?	-26.8%	79.4µM*	·	-4.6%	3.4
c1ccc(OCc2nn3c(Cn4nnc5ccccc54)nnc3s2)cc1	-29.5%	-13.4%[46.1 µM]	12.6µM*	7.94µM*	-5.3%	3.0
CC1CCC(NC(=O)CCn2ccc3cc(S(=O)(=O)N4CCCC4)ccc32)CC1 (stereo not drawn)	·	·	9.6%	·	·	-1.2
C=CCN1C(=O)/C(=C\C(C)=C\c2ccccc2)SC1=S	·	·	11.5%	·	·	-0.1
CC(=O)N1N=C(c2ccccc2)CC1c1ccc(F)cc1 (stereo not drawn)	·	·	12.7%	·	·	1.2
COC(=O)[C@@]1(Cc2ccc(F)cc2)[C@H]2c3cc(C(=O)N4CCCC4)n(Cc4ccc(C)o4)c3C[C@H]2CN1C(=O)c1ccccc1	?	·	39.8µM*	-2.0%	-25.5%	-0.8
COc1cccc(Nc2ncc3nc(C)c(=O)n(CCC#N)c3n2)c1	·	·	21.4%	1.9%	17.3%	-7.8
CCCCCN(C(=O)CCC(=O)OCC(=O)c1cccc(OC)c1)c1c(N)n(CCCC)c(=O)[nH]c1=O	·	·	20.0%	·	·	·
CCCCn1c(SCc2ccc(Cl)cc2)nc2c1c(=O)[nH]c(=O)n2C	-0.7%	-22.1%[46.1 µM]	?	28.2µM*	-6.1%	1.8
NC(=O)c1ccc(-n2nnnc2SCC(=O)Nc2ccccc2)cc1	·	·	14.5%	·	·	0.4
COC(=O)CCC(=O)OC1(C)C(=O)C2=CN(Cc3ccccc3)C(c3ccc(OC)cc3)=CC2=C(Br)C1=O (stereo not drawn)	-5.3%[11.4 µM]	·	12.6%	-14.5%[13.5 µM]	12.6%[14.2 µM]	-4.2
CCn1c(NN)nc2sc3c(c2c1=O)CCC3	?	?	56.2µM*	?	37.2%	-1.3
Cc1cc(C)cc(-n2c(C)cc(/C=C3\C(=N)N4N=C(CC(C)C)SC4=NC3=O)c2C)c1	?	?	-10.5%	?	10.2%	-0.8
O=C(CSc1ncn(-c2ccccc2)n1)Nc1nc2ccccc2s1	1.1%	-18.5%[46.1 µM]	?	12.6µM*	-7.7%	0.1
Nc1c(Cl)ncnc1N/N=C/c1ccccn1	20µM*	-12.7%	-6.5%	-10.2%	-5.5%	-7.7
SMILES	JMJD2E inh	NPSR antag	Sfp PPTase inh	ALDH1A1 inh	RGS12 GoLoco inh	Coupling enz
Cc1ccc2nc(-c3ccc(N4C(=N)SC5CS(=O)(=O)CC54)cc3)sc2c1 (stereo not drawn)	-16.5%	?	-22.4%	?	·	-0.8
CN(C)S(=O)(=O)c1ccc(C(=O)NC2CCCc3ccccc32)cc1 (stereo not drawn)	5.6%	1.0%	-2.3%	20µM*	-29.1%	2.5
CCOc1ccc(CC(=O)C2=C(N3CCOCC3)CC(C)(C)CC2=O)cc1OCC	-21.8%	-2.1%	-2.3%	39.8µM*	-15.9%	1.8
Cc1ccc(CNC(=O)CNC(=O)[C@@H]2Cc3ccccc3CN2)cc1	·	·	-4.4%	·	·	0.3
CC(=O)Oc1cc2c(C(=O)NCCCN3CCOCC3)c(C)oc2c2ccccc12	-23.4%	-0.2%[46.1 µM]	-6.1%	8.5%	-1.3%	-37.7*
Cn1cnnc1SCC(=O)Nc1ccc2nc(SCc3ccccc3)sc2c1	-0.5%	-15.8%[46.1 µM]	-5.4%	3.55µM*	-26.0%	-3.2
N#CCCN(C(=O)CO/N=C/c1cccc([N+](=O)[O-])c1)c1ccccc1	-1.1%	-10.3%	3.7%	25.1µM*	-1.1%	1.8
Cc1nc2c(cnn2-c2ccccc2Cl)c(=O)n1-c1ccc(N2CCC(C)CC2)cc1	-4.0%	12.6µM*	5.8%	?	-3.9%	0.4
CN(C)S(=O)(=O)c1cccc(NC(=O)CN2C(=O)NC(CCc3ccccc3)C2=O)c1 (stereo not drawn)	-21.8%	0.8%	9.3%	-7.3%	-0.7%	0.3
COc1cccc(/C=C2\SC(=S)NC2=O)c1OS(=O)(=O)c1ccc(NC(C)=O)cc1	13.2%	-4.2%	-4.3%	?	-1.5%	16.9
C(=N\Nc1nc2ccccc2[nH]1)/c1ccccc1	-1.7%	16.9%	-7.9%	5.9%	17.5%	0.0
Cn1ncc(N=Cc2ccccc2)c1C(N)=O	-2.7%	4.3%[46.1 µM]	-1.9%	7.9%	6.2%	-8.2
CCC/C=C(\CCC)C(NS(=O)(=O)c1ccc(C(F)(F)F)cc1)c1ccc(C(=O)OC)cc1 (stereo not drawn)	-10.1%	·	46.0%	-11.5%	-4.0%	-12.9
CN1CCN(c2ccncc2S(=O)(=O)N2CCN(C)CC2)CC1	·	·	·	13.2%[13.5 µM]	3.6%[14.2 µM]	·
CCN(Cc1ccccc1)C(=O)c1ccc(CNS(=O)(=O)c2ccc(C)cc2)cc1	-2.2%	-20.9%	-4.4%	2µM*	5.4%	3.7
CC1(C)CC(=O)C(C=NCCN2CCN(C3CC(=O)N(c4ccc(Br)cc4)C3=O)CC2)=C(O)C1 (stereo not drawn)	-1.6%	-19.4%	12.1%	28.2µM*	-6.2%	-0.7
Cc1cc(SCC(=O)O)nc2ccccc12	-10.9%	-11.2%	-7.4%	0.1%	1.6%	6.3
CCCc1nnc(NC(=O)CCC(=O)N2CCN(C3c4ccccc4-c4ccccc43)CC2)s1	-7.4%	-7.3%[46.1 µM]	-13.5%	-5.8%	-3.5%	2.0
O=C(O)c1nn(CC(=O)N2CCC(Cc3ccccc3)CC2)c(=O)c2ccccc12	·	·	-11.9%	·	·	2.4
COc1ccc(NC(=O)C2CCC(N3C(=O)C4C5C=CC(C5)C4C3=O)CC2)cc1 (stereo not drawn)	1.3%	-3.5%[46.1 µM]	16.6%	7.94µM*	-19.1%	3.4
Cc1ccc(NS(=O)(=O)c2cc([N+](=O)[O-])ccc2NNC(=S)Nc2cc(C)ccc2C)c(C)c1	-4.7%	-14.9%	-71.9%	2.82µM*	191.9%	-4.8
CCOC(=O)/C(=C/c1ccc(OC(=O)c2ccccc2)cc1)C(C)=O	7.94µM*	-25.1%	?	?	-5.8%	2.2

Compound activity as filed in PubChem BioAssay.
